Laboratory results reported in PubChem BioAssay (NCI).
This is part of a sample that, as a whole, favours compounds with a hit. Of some 79,000 tested, about 15% had one in any assay. Values without a mark were called inactive. The source made the active and inactive calls. No stated cut-off is given here; in the data, active means growth inhibition above about 70%; inactive means the rest.

Key:
[1] = NCI Yeast Anticancer Drug Screen. Data for the rad52 strain (AID 147);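 further: 0% = growth of vehicle-treated control cultures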; conditions: S. cerevisiae rad52 mutant growth inhibition, active compounds read high
In short: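 Here a repair-compromised yeast strain receives each compound; its growth is then quantified and normalised to vehicle-only controls.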

[2] = NCI Yeast Anticancer Drug Screen. Data for the wt1 strain (AID 149);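 further: 0% = growth of vehicle-treated wt1 cultures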; conditions: S. cerevisiae wt1 strain (SPY 50644) growth inhibition, active compounds read high
In short: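 Growth inhibition read against vehicle controls after compound exposure of the wt1 yeast strain.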

[3] = NCI Yeast Anticancer Drug Screen. Data for the rad50EPP+ strain (AID 151);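 further: 0% = growth of vehicle-treated control cultures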; conditions: S. cerevisiae rad50 mutant strain, active compounds read high
In short: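 Read-out is yeast growth inhibition relative to vehicle; cells used were the rad50EPP+ strain.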

[4] = NCI Yeast Anticancer Drug Screen. Data for the mgt1 strain (AID 153); conditions: S. cerevisiae mgt1 mutant growth inhibition, active compounds read high
In short: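 Measured: inhibition of mgt1 yeast growth by compound, normalized to vehicle-treated cultures.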

[5] = NCI Yeast Anticancer Drug Screen. Data for the rad50 strain (AID 155);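 further: 0% = growth of vehicle-only cultures of the same strain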; conditions: S. cerevisiae rad50 strain growth inhibition, active compounds read high
In short: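 Readout: growth inhibition relative to vehicle-treated cultures. Compound exposure was carried out in a genetically defined yeast strain deficient in DNA damage repair.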

[6] = NCI Yeast Anticancer Drug Screen. Data for the mec2-1 strain (AID 157); conditions: S. cerevisiae mec2-1 strain, active compounds read high
In short: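 Using mec2-1 yeast: add compound, measure growth, express inhibition versus vehicle-treated cultures.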

[7] = NCI Yeast Anticancer Drug Screen. Data for the rad14 strain (AID 159);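 further: 0% = growth of vehicle-treated control cultures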; conditions: S. cerevisiae rad14 strain growth inhibition, active compounds read high
In short: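 Growth inhibition vs vehicle controls; genetically altered yeast strain (DNA damage repair defect) treated with test compounds.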

[8] = NCI Yeast Anticancer Drug Screen. Data for the sgs1 mgt1 strain (AID 161);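 further: 0% = growth of cultures given vehicle only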; conditions: S. cerevisiae sgs1 mgt1 strain, active compounds read high
In short: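 Yeast cells carrying a defined DNA-repair defect were exposed to test compounds. Growth inhibition was measured relative to vehicle-treated controls.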

[9] = NCI Yeast Anticancer Drug Screen. Data for the CLN2oe strain (AID 163);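 further: 0% = growth of vehicle-only control cultures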; conditions: S. cerevisiae CLN2oe strain, active compounds read high
In short: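 Whole-cell yeast growth assay. A strain engineered for altered cell-cycle control received compound, and inhibition relative to vehicle-treated cultures was recorded.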

[10] = NCI Yeast Anticancer Drug Screen. Data for the cln2 rad14 strain (AID 165);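 further: 0% = growth equal to vehicle treated cultures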; conditions: S. cerevisiae cln2 rad14 strain, active compounds read high
In short: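 Yeast strain cln2 rad14, bearing defects in cell cycle control and DNA repair, serves as the test system; values reflect growth inhibition compared with vehicle.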

[11] = NCI Yeast Anticancer Drug Screen. Data for the bub3 strain (AID 167); conditions: S. cerevisiae bub3 mutant strain, active compounds read high
In short: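 Readout: yeast growth inhibition, expressed relative to vehicle-only wells. The test organism is a mutant strain from a panel with lesions in DNA repair or checkpoint genes.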

[12] = NCI Yeast Anticancer Drug Screen. Data for the wt2 strain (AID 169);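 further: 0% = growth of vehicle-treated yeast cultures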; conditions: S. cerevisiae wt2 strain growth inhibition, active compounds read high
In short: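 Treated yeast vs. vehicle-treated yeast: growth inhibition determined.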

[13] = NCI Yeast Anticancer Drug Screen. Data for the mlh1 strain (AID 171);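 further: 0% = growth of vehicle-treated control cultures of the same strain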; conditions: S. cerevisiae mlh1 strain growth inhibition, active compounds read high
In short: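 A yeast strain with a defined genetic lesion serves as the test organism. Cultures receive compound or vehicle, and growth is measured.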

[14] = NCI Yeast Anticancer Drug Screen. Data for the sgs1 strain (AID 173);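 further: 0% = growth of vehicle-only control cultures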; conditions: S. cerevisiae sgs1 mutant, active compounds read high
In short: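 A genetically defined yeast mutant is incubated with the test compound, and its growth is compared to that of the same strain given vehicle.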

[15] = NCI Yeast Anticancer Drug Screen. Data for the mlh1 rad18 strain (AID 175); conditions: S. cerevisiae mlh1 rad18 strain growth inhibition, active compounds read high
In short: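 Steps: expose repair-defective yeast to compound; measure growth; express inhibition against vehicle-treated controls.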

[16] = NCI Yeast Anticancer Drug Screen. Data for the rad18 strain (AID 177); conditions: S. cerevisiae rad18 mutant growth inhibition, active compounds read high
In short: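 Measured value is growth inhibition of a yeast strain bearing a DNA repair alteration, referenced to vehicle-treated cells.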

[17] = at 5.0 µM (retest, dose inferred, filed as 0.5)
[18] = at 50.0 µM (retest, dose inferred, filed as 5.0)

Q: Which growth inhibition ([1]; at 1.2 µM) does the source give for `Cc1ccc(NC(=O)CCC(=O)C(C)C(=O)c2ccccc2)c(C)c1` (stereo not drawn) here?
A: 1%

Q: What about the growth inhibition ([1]; at 3.7 µM) of the same compound?
A: 1%

Q: What about the growth inhibition ([1]; at 11.0 µM) of the same compound?
A: 3%

Q: What about the growth inhibition ([1]; at 33.0 µM) of the same compound?
A: 1%

Q: And the growth inhibition ([1]; at 100.0 µM)?
A: -1%

Q: And the growth inhibition ([2]; at 1.2 µM)?
A: -1%

Q: And the growth inhibition ([2]; at 3.7 µM)?
A: -1%

Q: And the growth inhibition ([2]; at 11.0 µM)?
A: -1%

Q: What about the growth inhibition ([2]; at 33.0 µM) of the same compound?
A: -1%

Q: And the growth inhibition ([2]; at 100.0 µM)?
A: -3%

Q: What about the growth inhibition ([3]; at 1.2 µM) of the same compound?
A: -2%

Q: And the growth inhibition ([3]; at 3.7 µM)?
A: 0%

Q: What about the growth inhibition ([3]; at 11.0 µM) of the same compound?
A: 1%

Q: What about the growth inhibition ([3]; at 33.0 µM) of the same compound?
A: 0%

Q: And the growth inhibition ([3]; at 100.0 µM)?
A: 5%

Q: What about the growth inhibition ([4]; at 1.2 µM) of the same compound?
A: 0%

Q: And the growth inhibition ([4]; at 3.7 µM)?
A: 5%

Q: What about the growth inhibition ([4]; at 11.0 µM) of the same compound?
A: 1%

Q: What about the growth inhibition ([4]; at 33.0 µM) of the same compound?
A: 0%

Q: And the growth inhibition ([4]; at 100.0 µM)?
A: -5%

Q: What about the growth inhibition ([5]; at 1.2 µM) of the same compound?
A: 1%

Q: And the growth inhibition ([5]; at 3.7 µM)?
A: -6%

Q: What about the growth inhibition [5, 17] of the same compound?
A: 91% (active)

Q: And the growth inhibition ([5]; at 11.0 µM)?
A: 3%

Q: What about the growth inhibition ([5]; at 33.0 µM) of the same compound?
A: 3%

Q: What about the growth inhibition [5, 18] of the same compound?
A: 92% (active)

Q: What about the growth inhibition ([5]; at 50.0 µM) of the same compound?
A: -41.7%

Q: What about the growth inhibition ([5]; at 100.0 µM) of the same compound?
A: -1%

Q: And the growth inhibition ([6]; at 1.2 µM)?
A: -3%

Q: And the growth inhibition ([6]; at 3.7 µM)?
A: -5%

Q: And the growth inhibition [6, 17]?
A: 12%

Q: What about the growth inhibition ([6]; at 11.0 µM) of the same compound?
A: 1%

Q: What about the growth inhibition ([6]; at 33.0 µM) of the same compound?
A: -2%

Q: What about the growth inhibition [6, 18] of the same compound?
A: 39%

Q: What about the growth inhibition ([6]; at 50.0 µM) of the same compound?
A: -1.6%

Q: And the growth inhibition ([6]; at 100.0 µM)?
A: -3%

Q: And the growth inhibition ([7]; at 1.2 µM)?
A: 0%

Q: What about the growth inhibition ([7]; at 3.7 µM) of the same compound?
A: 2%

Q: And the growth inhibition ([7]; at 11.0 µM)?
A: 1%

Q: And the growth inhibition ([7]; at 33.0 µM)?
A: 2%

Q: What about the growth inhibition ([7]; at 100.0 µM) of the same compound?
A: 2%

Q: And the growth inhibition [8, 17]?
A: 5%

Q: What about the growth inhibition [8, 18] of the same compound?
A: 9%

Q: And the growth inhibition ([8]; at 50.0 µM)?
A: 11.1%

Q: And the growth inhibition ([9]; at 1.2 µM)?
A: -1%

Q: And the growth inhibition ([9]; at 3.7 µM)?
A: 1%

Q: What about the growth inhibition ([9]; at 11.0 µM) of the same compound?
A: 5%

Q: And the growth inhibition ([9]; at 33.0 µM)?
A: 1%

Q: And the growth inhibition ([9]; at 100.0 µM)?
A: 0%

Q: And the growth inhibition [10, 17]?
A: -3%

Q: What about the growth inhibition [10, 18] of the same compound?
A: 11%

Q: And the growth inhibition ([10]; at 50.0 µM)?
A: -12.9%

Q: And the growth inhibition ([11]; at 1.2 µM)?
A: -1%

Q: And the growth inhibition ([11]; at 3.7 µM)?
A: -2%

Q: What about the growth inhibition [11, 17] of the same compound?
A: -15%

Q: What about the growth inhibition ([11]; at 11.0 µM) of the same compound?
A: -2%

Q: And the growth inhibition ([11]; at 33.0 µM)?
A: -5%

Q: What about the growth inhibition [11, 18] of the same compound?
A: -10%

Q: And the growth inhibition ([11]; at 50.0 µM)?
A: 0.65%

Q: And the growth inhibition ([11]; at 100.0 µM)?
A: -5%

Q: What about the growth inhibition ([12]; at 1.2 µM) of the same compound?
A: -2%

Q: What about the growth inhibition ([12]; at 3.7 µM) of the same compound?
A: -1%

Q: And the growth inhibition ([12]; at 11.0 µM)?
A: -1%

Q: What about the growth inhibition ([12]; at 33.0 µM) of the same compound?
A: -2%

Q: What about the growth inhibition ([12]; at 100.0 µM) of the same compound?
A: -4%

Q: And the growth inhibition ([13]; at 1.2 µM)?
A: -2%

Q: And the growth inhibition ([13]; at 3.7 µM)?
A: -1%

Q: What about the growth inhibition ([13]; at 11.0 µM) of the same compound?
A: -1%

Q: What about the growth inhibition ([13]; at 33.0 µM) of the same compound?
A: -1%

Q: What about the growth inhibition ([13]; at 100.0 µM) of the same compound?
A: 0%

Q: What about the growth inhibition ([14]; at 1.2 µM) of the same compound?
A: 0%

Q: What about the growth inhibition ([14]; at 3.7 µM) of the same compound?
A: -1%

Q: What about the growth inhibition ([14]; at 11.0 µM) of the same compound?
A: -3%

Q: What about the growth inhibition ([14]; at 33.0 µM) of the same compound?
A: -1%

Q: And the growth inhibition ([14]; at 100.0 µM)?
A: -1%

Q: And the growth inhibition [15, 17]?
A: 6%

Q: What about the growth inhibition [15, 18] of the same compound?
A: 3%

Q: What about the growth inhibition ([15]; at 50.0 µM) of the same compound?
A: 6.15%

Q: And the growth inhibition ([16]; at 1.2 µM)?
A: -1%

Q: What about the growth inhibition ([16]; at 3.7 µM) of the same compound?
A: -1%

Q: And the growth inhibition ([16]; at 11.0 µM)?
A: -1%

Q: And the growth inhibition ([16]; at 33.0 µM)?
A: -3%

Q: And the growth inhibition ([16]; at 100.0 µM)?
A: -1%
